Assay results: PubChem BioAssay (NCATS)
Records with an inconclusive call do not appear. Entries that show only a call come without a potency. The source made the active and inactive calls. The call rests on the fitted dose curve; in most records, active means well fitted curve in the direction sought with a large enough effect; inconclusive means small, poorly fitted or top-dose-only effect, or another doubt; inactive means no such curve, though single readings can be large; an effect the other way counts as inactive or inconclusive.

molecular target: Tyrosine-protein phosphatase non-receptor type substrate 1 (Homo sapiens) + Leukocyte surface antigen CD47 (Homo sapiens) (UniProt P78324+Q08722); assay: CD47-SIRPalpha protein protein interaction - Alpha assay qHTS validation (AID 1347059); conditions: AlphaScreen CD47-His/biotin-SIRPalpha binding, LOPAC; series mostly up to 38.3 µM;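 further: bead proximity luminescence from CD47 binding SIRPalpha after compound preincubation with SIRPalpha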
Sequence (P78324 whole entry, looked up): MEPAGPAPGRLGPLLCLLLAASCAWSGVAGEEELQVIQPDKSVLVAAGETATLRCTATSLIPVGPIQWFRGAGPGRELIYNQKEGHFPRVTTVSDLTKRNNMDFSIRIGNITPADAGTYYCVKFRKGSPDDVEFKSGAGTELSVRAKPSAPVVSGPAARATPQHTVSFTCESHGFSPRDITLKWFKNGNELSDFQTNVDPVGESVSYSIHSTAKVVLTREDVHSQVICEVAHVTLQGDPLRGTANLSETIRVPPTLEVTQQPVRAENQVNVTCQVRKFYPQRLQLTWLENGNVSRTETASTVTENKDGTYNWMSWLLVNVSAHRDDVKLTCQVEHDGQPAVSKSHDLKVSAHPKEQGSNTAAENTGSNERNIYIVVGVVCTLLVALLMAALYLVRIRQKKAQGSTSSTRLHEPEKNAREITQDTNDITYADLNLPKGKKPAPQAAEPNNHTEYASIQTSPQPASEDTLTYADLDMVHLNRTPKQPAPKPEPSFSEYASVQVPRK
Sequence (Q08722 whole entry, looked up): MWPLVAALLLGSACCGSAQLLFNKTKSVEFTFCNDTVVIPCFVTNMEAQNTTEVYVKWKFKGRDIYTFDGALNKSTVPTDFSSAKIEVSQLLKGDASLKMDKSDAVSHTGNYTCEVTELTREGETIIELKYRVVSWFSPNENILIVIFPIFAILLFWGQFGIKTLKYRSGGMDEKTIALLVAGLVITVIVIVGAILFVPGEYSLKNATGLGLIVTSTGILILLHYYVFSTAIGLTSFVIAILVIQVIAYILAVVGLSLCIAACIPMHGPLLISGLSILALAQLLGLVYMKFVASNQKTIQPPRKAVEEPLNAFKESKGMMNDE
Outline: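 Biotinylated Avi-tagged SIRPalpha (25 nM) preincubated 30 min with compound, then His-tagged CD47 (12.5 nM) added 30 min; AlphaScreen with Ni-NTA acceptor and streptavidin donor beads. PBS pH 7.4, 0.05% IGEPAL, room temperature; 7-point titrations.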

Row | SMILES | outcome
1 | CC(CN(C)C)CN1c2ccccc2CCc2ccccc21 (stereo not drawn) | inactive
2 | NC1[C@H]2CN(c3nc4c(cc3F)c(=O)c(C(=O)O)cn4-c3ccc(F)cc3F)C[C@@H]12 (stereo partly drawn) | inactive
3 | CCCCc1ncc(/C=C(\Cc2cccs2)C(=O)O)n1Cc1ccc(C(=O)O)cc1 | inactive
4 | C=Cc1c(C)c2cc3[nH]c(cc4nc(cc5nc(cc1[nH]2)C(C)=C5CCC(=O)O)C(CCC(=O)O)=C4C)c(C)c3C=C | inactive
5 | C[C@H](NC(CCc1ccccc1)C(=O)O)C(=O)N1CCC[C@H]1C(=O)O (stereo partly drawn) | inactive
6 | CN(C)CCC=C1c2ccccc2CCc2ccccc21 | inactive
7 | O=C1NC(=O)[C@@]2(CCOc3ccc(F)cc32)N1 | inactive
8 | CN1CCC[C@@H]1Cc1c[nH]c2ccc(CCS(=O)(=O)c3ccccc3)cc12 | inactive
9 | CC(C)c1c(C(=O)Nc2ccccc2)c(-c2ccccc2)c(-c2ccc(F)cc2)n1CC[C@@H](O)C[C@@H](O)CC(=O)O | inactive
10 | CC(=O)c1ccc2c(c1)N(CCCN(C)C)c1ccccc1S2 | inactive
11 | CNCCCC1c2ccccc2C=Cc2ccccc21 | inactive
12 | Cc1c(O)cccc1C(=O)N[C@@H](CSc1ccccc1)[C@H](O)CN1C[C@H]2CCCC[C@H]2C[C@H]1C(=O)NC(C)(C)C | inactive
13 | C[C@H]1O[C@@H](n2cc(F)c(=O)[nH]c2=O)[C@H](O)[C@@H]1O | inactive
14 | Cc1cc(N)c2ccccc2[n+]1CCCCCCCCCC[n+]1c(C)cc(N)c2ccccc21 | inactive

molecular target: Parathyroid hormone/parathyroid hormone-related peptide receptor (Homo sapiens) (UniProt Q03431); assay: qHTS for PTHR1 Agonists: Optimization Screen against the NCGC LOPAC library (AID 1347079); conditions: HEK293 GP2 PTHR1 GloSensor cAMP luminescence, 1 h; series mostly up to 57.1 µM;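 further: GloSensor cAMP luminescence in HEK-293 GP2 cells expressing human PTHR1 with IBMX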
Sequence (Q03431 whole entry, looked up): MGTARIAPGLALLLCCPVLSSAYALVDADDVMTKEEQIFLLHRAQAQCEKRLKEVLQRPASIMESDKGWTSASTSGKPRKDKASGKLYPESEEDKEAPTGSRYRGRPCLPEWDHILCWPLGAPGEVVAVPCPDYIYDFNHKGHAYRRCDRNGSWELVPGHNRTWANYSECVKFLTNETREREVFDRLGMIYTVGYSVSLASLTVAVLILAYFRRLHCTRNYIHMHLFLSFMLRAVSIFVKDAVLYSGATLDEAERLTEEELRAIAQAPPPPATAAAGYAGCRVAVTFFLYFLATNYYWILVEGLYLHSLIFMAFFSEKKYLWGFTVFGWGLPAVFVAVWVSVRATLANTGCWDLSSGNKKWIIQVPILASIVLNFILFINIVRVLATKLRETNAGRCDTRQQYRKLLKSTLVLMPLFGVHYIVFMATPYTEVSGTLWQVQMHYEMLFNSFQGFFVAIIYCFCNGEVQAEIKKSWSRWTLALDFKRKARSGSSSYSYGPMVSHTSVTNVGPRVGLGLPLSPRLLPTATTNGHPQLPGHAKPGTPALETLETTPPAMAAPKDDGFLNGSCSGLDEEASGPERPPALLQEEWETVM
Outline: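 Agonist readout: GloSensor cAMP luminescence, read after 15 min at room temperature. HEK-293-derived GP2 line carries PTHR1; compounds tested as a titration for 1 hr at 37C in presence of IBMX. M-PTH (1-15) served as control.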

Row | SMILES | Potency
15 | CC(CN(C)C)CN1c2ccccc2CCc2ccccc21 (stereo not drawn) | inactive
16 | COCCOC(=O)C1=C(C)NC(C)=C(C(=O)OC/C=C/c2ccccc2)C1c1cccc([N+](=O)[O-])c1 (stereo not drawn) | inactive
17 | COC(=O)C1=C(C)NC(C)=C(C(=O)OC)C1c1ccccc1[N+](=O)[O-] | inactive
18 | CSc1ccc2c(c1)N(CCC1CCCCN1C)c1ccccc1S2 (stereo not drawn) | inactive
19 | CCN(CC)CCCC(C)Nc1c2ccc(Cl)cc2nc2ccc(OC)cc12 (stereo not drawn) | inactive
20 | C=Cc1c(C)c2cc3[nH]c(cc4nc(cc5nc(cc1[nH]2)C(C)=C5CCC(=O)O)C(CCC(=O)O)=C4C)c(C)c3C=C | inactive
21 | OCCN1CCN(CCCN2c3ccccc3Sc3ccc(Cl)cc32)CC1 | inactive
22 | CN(C)CCC=C1c2ccccc2CCc2ccccc21 | inactive
23 | CNCCC(Oc1ccc(C(F)(F)F)cc1)c1ccccc1 (stereo not drawn) | inactive
24 | CN(C)CCCN1c2ccccc2Sc2ccc(Cl)cc21 | inactive
25 | CN(C)CC[C@@H](c1ccc(Cl)cc1)c1ccccn1 | inactive
26 | CNCCCC1c2ccccc2C=Cc2ccccc21 | inactive
27 | Cc1cc(N)c2ccccc2[n+]1CCCCCCCCCC[n+]1c(C)cc(N)c2ccccc21 | inactive
28 | CC(C)(C(=O)O)c1ccc(C(O)CCCN2CCC(C(O)(c3ccccc3)c3ccccc3)CC2)cc1 (stereo not drawn) | inactive
